# This is a sample that favours compounds with a hit; in the whole collection about 2.3% have one here.
# IkB sig inh: IkB Signaling. 0.04% of 110,000 active. ABC-DLBCL IkBa-CBG/CBR dual luciferase ratio, 4 h; response scale: scaled: untreated 0%, proteasome inhibitor 100%. Potency, µM (highest dose often 57.1 µM), for the others: at the highest dose IkBa stabilization activation; active = well fitted curve in the direction sought with a large enough effect in the signal ratio, not every such curve was filed as active; inconclusive = small, poorly fitted or top-dose-only effect, or a change in a side signal; the % refers to the signal ratio;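 note: the direction sought is a rising ratio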
#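 Luminescence ratio of IκBα-fused green versus native red beetle luciferase in OCI-Ly3 cells, 4 h post-doxycycline with compound; red signal alone, scaled from basal (0%) to zero light (-100%), flagged nonspecific or cytotoxic effects.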
# ERK AVP block: qHTS Assay for Inhibitors of the ERK Signaling Pathway using a Homogeneous Screening Assay; Potency, µM (titrated, usually from 57.5 µM), without a hit: at the top dose activity, negative = inhibition, hits mostly inhibitors; 0.99% of 72,000 active; HEK293-V1b, vasopressin-stimulated pERK AlphaScreen; note: % is set by controls: 0 for no effect and ±100 for the full control effect; nearly all actives have a fitted effect of over 55% in size
#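 Overnight-seeded V1b-HEK293 cells in 1% FBS got compound, then vasopressin (25 nM final, 5 min, 37C), then lysis buffer. AlphaScreen detection of phospho-ERK; activity normalized to basal and full-stimulation controls.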
# p53ts 39C kill: qHTS Screen for Compounds that Selectively Target Cancer Cells with p53 Mutations: Cytotoxicity of p53ts Cells at the Nonpermissive Temperature; H1299-p53A138V viability at 39C, ATP luminescence, 24 h; Potency, µM (titrated, usually from 46.1 µM), inactives show at the top dose activity change, negative = cell killing, usual class: cytotoxic; 1.5% of 130,000 active; note: % is set by controls: 0 for no effect and ±100 for the full control effect; nearly all actives have a fitted effect of over 55% in size
# Imprint erasure: qHTS Assay for Compounds that Induce Erasure of Genomic Imprints; mouse ES Peg3-LacZ reporter, beta-gal luminescence, 40 h; Potency, µM (top dose mostly 60.7 µM), without a hit: at the highest dose activity change, positive = activation, usual class: activators; 0.02% of 110,000 active
#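 Imprint erasure is scored as LacZ activity from the silenced maternal Peg3 allele in feeder-free female ES cells cultured 40 h with LIF. Luminescence is normalized to in-plate negative controls and fitted to the Hill equation.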
# p53ts 32C tox: qHTS Screen for Compounds that Selectively Target Cancer Cells with p53 Mutations: Cytotoxicity of p53ts Cells at the Permissive Temperature; 0.93% of 130,000 active; Potency, µM (series often up to 46.1 µM), for the others: top-dose activity change, negative = cytotoxicity, actives largely listed as cytotoxic; H1299-p53A138V at 32C, ATP luminescence viability, 24 h;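 note: 0% = DMSO and -100% = full killing by reference compound; nearly all actives have a fitted effect of over 55% in size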
#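 H1299-p53 A138V cells (temperature-sensitive p53) exposed 24 h to up to 46 uM compound at 32C, where p53 is wild-type in conformation. Viability read as ATP luminescence and normalised to DMSO and 100 uM tamoxifen. AC50 fitted with the Hill equation.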
# * = called active by the depositor; ? = inconclusive; . = no result given; [ ] = dose if it differs, or a comment. Unless noted, calls come from the whole dose curve; as a rule, active = well fitted curve in the direction sought with a large enough effect; inconclusive = small, poorly fitted or top-dose-only effect, or another doubt; inactive = no such curve, though single readings can be large; an effect the other way counts as inactive or inconclusive. Potency is the fitted concentration of half-maximal effect.
SMILES,IkB sig inh,ERK AVP block,p53ts 39C kill,Imprint erasure,p53ts 32C tox
Cc1ccccc1S(=O)(=O)Cc1ccc(C(=O)N2CCN(c3cccc(Cl)c3)CC2)o1,?,.,?,-15%[10.9 µM],10%
CN1[C@@H]2CC[C@@H]1CC(OC(=O)[C@H](CO)c1ccccc1)C2 (stereo partly drawn),.,.,.,9%,.
CC(C)S(=O)(=O)c1oc(-c2cccs2)nc1S(=O)(=O)c1ccc(F)cc1,?,.,3.2µM*,-41%[10.9 µM],?
Cc1cc(NC(=O)CCC2CCCCC2)no1,.,.,-10%,.,-13%
Cc1nc2cnc(N(C)C)nc2n(C2CC2)c1=O,-1%[11.4 µM],?,6%,?,2%
O=C(NC1CCN(Cc2ccccc2)CC1)c1ccc(-n2c(=O)c(=O)[nH]c3ccccc32)cc1,.,.,5%,.,-3%
COCc1cc(=O)n2c(-c3ccccc3OC)n[nH]c2n1,?,-13%,4%,-19%,-14%
CCOc1ccc(C(=O)Nc2ccc3oc(-c4cccc5ccccc45)nc3c2)cc1,7%,.,10µM*,-10%[10.9 µM],-23%
COC(=O)C1=C(C)N(Cc2ccccc2)[C@]23O[C@](C(=O)OC)(C(=O)N2C1c1ccccc1)C1CCOC(=O)C13 (stereo partly drawn),.,28%[11.5 µM],2%[9.22 µM],.,10%[9.22 µM]
Fc1ccc(-c2cc3nc4c(c(N5CCOCC5)n3n2)CCCC4)cc1,4%,-8%,-13%,-8%,-19%
O=C(COc1ccccc1)Nc1ccc2c(c1)nc1n2CCSC1,-1%,-23%,-15%,-7%,-23%
O=C(O)c1ccc(F)c(S(=O)(=O)Nc2cccc(F)c2)c1,.,.,-2%,.,-2%
CCc1ccc(-c2[nH]nc3nc(-c4cc(OC)ccc4OC)cc(C(=O)O)c23)cc1,16%,.,4µM*,?,-2%
O=C(O)CSCCc1ccccc1,0%[11.4 µM],11%[11.5 µM],5%[9.22 µM],-4%[10.9 µM],2%[9.22 µM]
COc1cccc(NC(=O)c2oc3ccccc3c2NC(=O)c2ccc(OC(C)C)cc2)c1,1%,.,10µM*,-16%[10.9 µM],?
Cc1cc(Nc2cccc(C(F)(F)F)c2)nc2ccc(NC(=O)c3cccnc3)cc12,.,.,.,.,13µM*
CCCCNC(=O)CCC(=O)NNc1nc2ccccc2c2nc(-c3ccccc3)nn12,3%,.,13µM*,?,-2%
c1ccc2c(c1)oc1c(NCCN3CCOCC3)ncnc12,-3%,-9%,-3%,-9%,-6%
COc1ccccc1-c1nnc(NC(=O)c2ccc(S(=O)(=O)N(C)Cc3ccccc3)cc2)o1,4%,16%,13µM*,-25%,-2%
CC(C)c1ccc(C2=CC(c3cccc(Cl)c3)n3c(nc4ccccc43)N2)cc1 (stereo not drawn),?,.,?,-11%[10.9 µM],?
CCOC(=O)c1ccc2nc(NC(=O)c3ccco3)sc2c1,?,-3%,?,-85%,?
CCCCn1c(CN2CCOCC2)nc2c1c(=O)n(C)c(=O)n2C,?,.,4µM*,-37%,?
Cc1cccc(NC(=O)c2cc3ccccc3o2)c1,?,-30%,10µM*,-83%,13µM*
Nc1nc(C(=O)O)c(N=Nc2ccccc2)c(=O)[nH]1,2%[11.4 µM],-24%[11.5 µM],-6%[9.22 µM],-13%[10.9 µM],-2%[9.22 µM]
O=S(=O)(NCC(c1ccccc1)N1CCc2ccccc21)c1ccc(Cl)cc1 (stereo not drawn),2%,.,25µM*,-10%[10.9 µM],17%
COc1ccc(-n2cc(C(=O)N(CCN(C)C)Cc3ccccc3)c3ccccc3c2=O)cc1,?,.,?,-13%[10.9 µM],4%
O=C(Nc1nnc(SCC(=O)N2CCCc3ccccc32)s1)c1ccccc1,.,.,8.9µM*,.,.
Cc1ccc(SCc2cn3c(C)csc3n2)cc1,?,-26%,13µM*,-76%,?
Cc1cccc(OCCCn2c(CCNC(=O)C(C)(C)C)nc3ccccc32)c1,?,.,-6%,-7%[10.9 µM],2%
Cc1ccc(O)c(-c2cc(C(F)(F)C(F)F)[nH]n2)c1,4%,-27%,5%,-17%,5%
